# Laboratory results as given in PubChem BioAssay (NCATS).
# Results filed as inconclusive are left out. A call without a number means that no potency is given here. The source made the active and inactive calls. Calls come from the whole dose curve; as a rule, active = well fitted cell-killing curve with a large enough effect; inconclusive = small, poorly fitted or top-dose-only effect; inactive = no such curve, though single readings can be large or run the other way.
# Experiment: qHTS of pediatric cancer cell lines to identify multiple opportunities for drug repurposing: Primary screen for Rh30 cells (AID 1347107); note: nearly all actives have a fitted effect of over 75% in size
# Conditions: Rh30 rhabdomyosarcoma viability, CellTiter-Glo luminescence, 48 h; series mostly up to 46 µM
# Text: Drug repurposing or repositioning has been offered as a strategy for drug development in oncology programs. This approach has special potential for childhood cancers and other rare or orphan diseases, where the expected return on new drug development has been a disincentive to pharmaceuticals.
# In this project we exploit the poly-pharmacology of drugs to discover new indications via phenotypic screening of a panel of 19 well-characterized cell lines derived from solid tumors seen in children and adolescents. The goal is to identify approved drugs with previously unrecognized anticancer properties that has the potential to reveal new mechanisms and biological processes involved in carcinogenesis or drug resistance. We employed a titration-based paradigm (quantitative high-throughput screening or qHTS), where all compounds were tested at multiple concentrations for their effect on cell viability. Concentration-response curves (CRCs) were derived directly from the primary screen, and both potency and efficacy values were used to identify compounds with robust bioactivity profiles. We screened the NIH Chemical Genomics Center (NCGC) Pharmaceutical Collection (NPC) and Mechanism Interrogation Plate (MIPE) small molecule collections of approved and investigational compounds against these cell lines; and measured metabolically active cells after 48 hours of compound treatment as a proxy for cell viability.
# Assay Submitter: Nathalia J. Martinez, National Center for Advancing Translational Sciences, National Institutes of Health, Rockville, MD, USA; email: natalia.martinez@nih.gov
# [1] Shen, M et al. Quantitative high-throughput phenotypic screening of pediatric cancer cell lines identifies multiple opportunities for drug repurposing. Oncotarget 2017 Dec 19;9(4):4758-4772. PMID 29435139.
# The cells were obtained from University of North Carolina (UNC), Pediatric Preclinical Testing Program (PPT), and Coriell Institute (CI).
# qHTS cell viability assay:
# Cells were assayed in growth media at a density of 500-1,000 cells/well. Five microliters of cells were dispensed into 1,536-well, white, solid-bottom, TC-treated plates (Greiner Bio One) using a multidrop dispenser and incubated at 37 degrees C, 5% CO2, under a humidified atmosphere for 5 hours. Twenty-three nanoliters of compounds and controls (neutral control DMSO or positive control bortezomib at final concentration of 2.3 µM) were subsequently transferred by Kalypsys pintool. For primary screens, the MIPE collection was tested at 11-point dilutions (final concentrations range from 0.78 nM to 46 µM) and the NPC collection at 8-point dilutions (final concentrations range from 0.59 nM to 46 µM). Compounds tested in follow-up screens were assayed at 11-point dilutions. Cells were incubated for 48 hours, followed by addition of 3 µL of CellTiter-Glo (Promega). After a 15 min incubation at room temperature, samples were analyzed for luminescence intensity using a ViewLux High-throughput CCD imager equipped with clear filters.
row,SMILES,Potency
1,C[N+]12CCC(CC1)C(OC(=O)C(O)(c1ccccc1)c1ccccc1)C2 (stereo not given),inactive
2,CC(=O)Nc1ccc(OC(=O)c2ccccc2OC(C)=O)cc1,inactive
3,O=C(CN1CCN(Cc2ccc3c(c2)OCO3)CC1)N1c2ccccc2Sc2ccccc21,inactive
4,CCCCCCCCCCCCSCCOCCO,inactive
5,COc1cc(O)c(C(=O)c2ccccc2)cc1S(=O)(=O)O,inactive
6,N#C/C(=C1\SCC(c2ccccc2Cl)S1)n1ccnc1 (stereo not given),inactive
7,CC(=O)OCC1=C(C(=O)O)N2C(=O)[C@@H](NC(=O)CSc3ccncc3)[C@H]2SC1,inactive
8,CC(=O)N[C@@H](CCC(=O)O)C(=O)O,inactive
9,Clc1cccc(C(c2ccc3nc[nH]c3c2)n2ccnc2)c1 (stereo not given),inactive
10,COc1cc(C(=O)NCc2ccc(OCCN(C)C)cc2)cc(OC)c1OC,inactive
11,CCNC(=O)/C=C/c1cccc(Br)c1,inactive
12,CCOc1ccc(NC(C)=O)cc1,inactive
13,CCOC(=O)c1ccc(N)cc1,inactive
14,CO[C@]12C[C@@H](COC(=O)c3cncc(Br)c3)CN(C)[C@@H]1Cc1cn(C)c3cccc2c13,inactive
15,O=C1C(=O)c2ccccc2C(O)=C1C1CCC(c2ccc(Cl)cc2)CC1 (stereo not given),inactive
16,O=C(O)Cc1csc(-c2ccc(Cl)cc2)n1,inactive
17,C=C[C@H]1CN2CC[C@H]1C[C@H]2[C@H](O)c1ccnc2ccc(OC)cc12,inactive
18,CN1CCN(CCC(=O)N2c3ccccc3Sc3ccc(C(F)(F)F)cc32)CC1,inactive
19,CC(=O)OC[C@H]1O[C@@H](n2ncc(=O)[nH]c2=O)[C@H](OC(C)=O)[C@@H]1OC(C)=O,inactive
20,COP(=O)(OC)OC(c1ccc(Cl)cc1)P(=O)(OC)OC (stereo not given),inactive

row,SMILES,Potency
1,Nc1ccc(S(=O)(=O)Nc2cnc3ccccc3n2)cc1,inactive
2,CCCc1ncc(C[n+]2ccccc2C)c(N)n1,inactive
3,C#C[C@]1(O)CC[C@H]2[C@@H]3CCc4cc(OC)ccc4[C@H]3CC[C@@]21C,inactive
4,c1ccc(-c2nc[nH]c2-c2ccccc2)cc1,inactive
5,O=C(Nc1ccccc1)OCC(CN1CCCCC1)OC(=O)Nc1ccccc1 (stereo not given),inactive
6,NS(=O)(=O)c1cc(C(=O)O)cc(N2CCCC2)c1Oc1ccccc1,inactive
7,CN1CCN(C2=Nc3ccccc3Sc3ccc(Cl)cc32)CC1,inactive
8,CC(C)(C)NCC(O)COc1cccc2c1C[C@H](O)[C@H](O)C2 (stereo not given in full),inactive
9,Cc1ccc(O)c([C@H](CCN(C(C)C)C(C)C)c2ccccc2)c1,inactive
10,CN(C)C(=O)Nc1ccc(Cl)c(Cl)c1,inactive
11,O=C(O)CCNC(=O)c1ccccc1,inactive
12,CC(C)[C@@H]1CC[C@@H](C)CC1=O,inactive
13,CCC1Nc2cc(Cl)c(S(N)(=O)=O)cc2S(=O)(=O)N1 (stereo not given),inactive
14,CC(C)Cn1cnc2c1c(=O)n(C)c(=O)n2C,inactive
15,NC(=S)N/N=C/c1cccnc1,inactive
16,O=C(N/N=C/c1ccc([N+](=O)[O-])o1)c1ccc(O)cc1,inactive
17,O=[N+]([O-])c1ccc(/C=N\O)o1,inactive
18,COc1ccccc1N1CCN(CCCCNC(=O)c2ccc(-c3ccc(C(C)=O)cc3)cc2)CC1,inactive
19,CN(C)CCOC(=O)C(c1ccccc1)C1(O)CCCC1 (stereo not given),inactive
20,C[C@H]1[C@H]2CC[C@H]3[C@@H]4CC=C5C[C@@H](N(C)C)CC[C@]5(C)[C@H]4CC[C@]23CN1C,inactive
